Source: PubChem (Corson Lab, School of Medicine, Indiana University)
The full list was thinned out, with hits kept by preference.
FECH inh – human FECH heme synthesis enzyme inhibition | purified FECH, Ni-mesoporphyrin absorbance 550 nm | calls only at 10 µM (by protocol) | hit rate 3.3% among 20,000;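 active = enzyme reaction rate more than 3 SD below the solvent-only control wells on the same plate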;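 note: lower slope than DMSO wells means FECH inhibition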
An asterisk follows results filed as active; i = inactive; + = active, no number.

SMILES | FECH inh
Cc1ccc(C)c(CN2CCCN(Cc3ccccc3)S2(=O)=O)c1 | i
Cc1ccc(CN2CCCN(Cc3ccccc3C)S2(=O)=O)cc1 | i
CC#CCN1CC=C(c2cnn(CCCC)c2)CC1 | i
O=S1(=O)N(Cc2ccc(Cl)cc2)CCCN1Cc1ccccc1Cl | +
CC(Cn1ccnc1)NCc1csc2c1CCCC2 (configuration not stated) | i
